In the supplement of paper PMC9694430:

Experiments:
Experiment in all cases: thermal shift delta Tm vs DMSO control; higher = stronger stabilization (binding)
Details in all cases: 12.5 µM; protein concentration 2 µM
LOC_OS04G57630-cb004 = test system: LOC_OS04G57630-cb004
Summary of the method: (§1)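 The melting temperature shift given here is a triplicate mean, measured against protein that received only DMSO. Melting temperatures came from Boltzmann fits of differential scanning fluorimetry data on E. coli-expressed, purified rice kinase domain constructs. Each 19.5 μl well contained 2 μM kinase, 100 mM potassium phosphate pH 7.5, 150 mM NaCl, 10% glycerol, 5 × SYPRO Orange and compound in DMSO. Plates were scanned from 25°C to 95°C at 0.05°C/s.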

LOC_OS05G07850-cb002 = test system: LOC_OS05G07850-cb002
Summary of the method: as §1

LOC_OS05G16824-cb004 = test system: LOC_OS05G16824-cb004
Summary of the method: as §1

LOC_OS05G28520-cb001 = test system: LOC_OS05G28520-cb001
Summary of the method: as §1

LOC_OS05G30820-cb001 = test system: LOC_OS05G30820-cb001
Summary of the method: as §1

LOC_OS05G43570-cb004 = test system: LOC_OS05G43570-cb004
Summary of the method: as §1

LOC_OS06G16330-cb003 = test system: LOC_OS06G16330-cb003
Chain of LOC_OS06G16330-cb003 (as listed by the source): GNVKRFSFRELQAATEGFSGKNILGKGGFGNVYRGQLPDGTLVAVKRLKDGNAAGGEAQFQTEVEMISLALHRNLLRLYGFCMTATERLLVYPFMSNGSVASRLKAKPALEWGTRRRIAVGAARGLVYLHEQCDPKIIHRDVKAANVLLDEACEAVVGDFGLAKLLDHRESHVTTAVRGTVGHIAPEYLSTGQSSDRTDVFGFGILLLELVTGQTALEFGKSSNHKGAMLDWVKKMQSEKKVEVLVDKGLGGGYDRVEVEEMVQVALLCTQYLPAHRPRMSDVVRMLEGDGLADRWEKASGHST
Summary of the method: as §1

LOC_OS06G22820-cb001 = test system: T1, LOC_OS06G22820-cb001
T1 sequence (whole entry): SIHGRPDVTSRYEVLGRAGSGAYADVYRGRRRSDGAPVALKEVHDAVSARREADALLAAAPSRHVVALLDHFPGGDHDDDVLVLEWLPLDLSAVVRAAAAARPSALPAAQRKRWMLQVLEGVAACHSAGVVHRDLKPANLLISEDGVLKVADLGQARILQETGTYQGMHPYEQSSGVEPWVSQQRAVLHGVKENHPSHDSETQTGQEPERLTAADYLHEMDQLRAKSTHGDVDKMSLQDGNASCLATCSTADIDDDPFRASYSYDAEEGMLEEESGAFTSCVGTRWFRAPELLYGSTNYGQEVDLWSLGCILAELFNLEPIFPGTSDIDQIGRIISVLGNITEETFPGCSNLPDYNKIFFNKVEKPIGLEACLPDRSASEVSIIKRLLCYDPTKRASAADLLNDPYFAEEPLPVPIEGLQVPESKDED
Summary of the method: as §1

LOC_OS07G06570-cb004 = test system: LOC_OS07G06570-cb004
Summary of the method: as §1

LOC_OS07G07230-cb001 = test system: LOC_OS07G07230-cb001
Summary of the method: as §1

Compound	thermal shift delta Tm (LOC_OS04G57630-cb004) [°C]	thermal shift delta Tm (LOC_OS05G07850-cb002) [°C]	thermal shift delta Tm (LOC_OS05G16824-cb004) [°C]	thermal shift delta Tm (LOC_OS05G28520-cb001) [°C]	thermal shift delta Tm (LOC_OS05G30820-cb001) [°C]	thermal shift delta Tm (LOC_OS05G43570-cb004) [°C]	thermal shift delta Tm (LOC_OS06G16330-cb003) [°C]	thermal shift delta Tm (LOC_OS06G22820-cb001) [°C]	thermal shift delta Tm (LOC_OS07G06570-cb004) [°C]	thermal shift delta Tm (LOC_OS07G07230-cb001) [°C]
Cn1cc(-c2cnn3c(N)c(Br)c([C@@H]4CCCNC4)nc23)cn1	0.1	6.22	4.78	0.02	0.27	0.29	7.12	0.34	0.75	0.55
CO[C@H]1C[C@@H]2CC[C@@H](C)[C@@](O)(O2)C(=O)C(=O)N2CCCC[C@H]2C(=O)O[C@H]([C@H](C)C[C@@H]2CC[C@@H](OCCO)[C@H](OC)C2)CC(=O)[C@H](C)/C=C(\C)[C@@H](O)[C@@H](OC)C(=O)[C@H](C)C[C@H](C)/C=C/C=C/C=C/1C [Everolimus (RAD001)]	-0.03	-0.04	1.13	0.62	0.41	0.57	0.13	1.04	0.88	-1.46
NC1(Cc2ccc(Cl)cc2)CCN(c2ncnc3[nH]ccc23)CC1	0.12	2.2	0.61	0.49	0.66	0.72	0.73	0.61	0.47	-0.27
COc1cc2nccc(Oc3ccc(NC(=O)C4(C(=O)Nc5ccc(F)cc5)CC4)cc3)c2cc1OC	2.62	12.8	3.14	7.75	0.54	0.51	5.17	1.2	0.82	0.35
Cc1cnc(NC(=O)Nc2cc(Br)c(C)cc2OC[C@@H]2CNCCO2)cn1	0.36	3.74	5.41	0.03	0.41	0.24	0.75	0.22	0.46	0.19
COCC(=O)NC/C=C/c1ccc2ncnc(Nc3ccc(Oc4ccc(C)nc4)c(C)c3)c2c1	0.08	3.11	-4.84	-0.02	0.4	0.04	0.23	0.59	0.41	0.08
CC1(C)OC(=O)C=C[C@]2(C)[C@H]3CC[C@@]4(C)[C@H](c5ccoc5)OC(=O)[C@H]5O[C@]54[C@]3(C)C(=O)C[C@@H]12 [Obacunone]	-0.08	-0.17	0.73	0.17	0.18	0.33	-0.35	0.3	1.76	0.44
CCC(=O)Nc1cccc(Oc2nc(Nc3ccc(N4CCN(C)CC4)cc3OC)ncc2Cl)c1	0.17	5.91	-0.12	0.72	0.41	0.44	0.62	0.4	0.81	0.4
COCCOc1cnc2ccn([C@H](C)c3nnc4c(F)cc(-c5cnn(C)c5)cn34)c(=O)c2c1	0.33	0.47	-0.61	0.19	0.72	0.35	2.3	0.29	1.07	0.81
CN1CCN(S(=O)(=O)c2ccc(-c3cnc(N)c(C(=O)Nc4cccnc4)n3)cc2)CC1	0.6	7.93	1.41	0.68	0.46	-0.03	2.59	0.9	1.34	0.52
